An excerpt weighted towards active compounds, which were near 0.9% of everything screened.
PfHsp40 rescue: rescue of yeast from PfHsp40 toxicity, primary screen, S. cerevisiae, ATP luminescence. S. cerevisiae expressing PfHsp40, growth rescue. 340,000 compounds, 0.68% hits. growth rescue, % at 12.5 µM. AID 504582, 2011; in the data active means growth rescue above about 28%, passing the limit was not always enough; inconclusive means no clear call, values can overlap the other calls;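 further: yeast W303a lacking pdr1 and pdr3 grown in galactose medium; growth measured after three days at 30 °C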
Sa ugtP lethal: growth inhibition of ugtP-null S. aureus, primary screen, RN4220 ugtP deletion, OD600 | 16 h | growth inhibition, % (concentration not given with the values) | 330,000 compounds, 0.54% hits | AID 1259309, 2017; in the data active means growth inhibition above about 68%;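 further: plate controls were untreated wells for no effect and antibiotic for full effect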
RN4220 kill: growth inhibition of S. aureus RN4220, primary screen, OD600; 16 h; inhibition, % (test concentration not listed); 330,000 compounds, 0.33% hits; AID 1259311, 2017; in the data active means inhibition above about 85%;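 further: plate controls were untreated cells for no effect and reference antibiotic for full effect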
Mtb betalactam: beta-lactam sensitization of Mtb H37Rv, H37Rv; 330,000 compounds, 0.27% hits; M. tuberculosis H37Rv growth with meropenem, percent inhibition; inhibition, % at 25 µM; call rule not given here;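 further: growth measured after seven days incubation then overnight dye step; 0% = bacteria only wells and 100% = bacteria with antibiotic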
BioA inh: M. tuberculosis BioA enzyme inhibitors, primary screen, biochemical, plate reader, single point, HTS; purified M. tuberculosis BioA enzyme; 360,000 compounds, 0.096% hits; inhibition, % at 9.99 µM; 7,8-diaminopelargonic acid synthase BioA (Mycobacterium tuberculosis); in the data active means inhibition above about 40%; inconclusive means no clear call, values can overlap the other calls
* marks the source's active call; other numbers are inactive results; ? = inconclusive; · = not tested or not shown.

SMILES	PfHsp40 rescue	Sa ugtP lethal	RN4220 kill	Mtb betalactam	BioA inh
Cc1ccc(Nc2cc(C)nn2-c2nc(C)cc(C)n2)cc1	?	-9.3	7.3	96.7	0.7
Cc1cc(C)c(C(=O)CC(=O)c2cccnc2)c(C)c1	285.8*	6.0	11.1	·	-0.2
CCOC1OC(C(=O)NCc2nc3ccccc3[nH]2)=CC(C2CC2)C1CCCO (stereo not given)	·	-1.2	1.6	·	·
COC(=O)c1c(NS(=O)(=O)c2ccc3ccccc3c2)sc2c1CCCC2	-0.3	78.4	87.4*	39.2	-0.8
CCCCCC(=O)NC(=S)Nc1ccc(N2CCOCC2)cc1	1.5	91.1*	1.0	41.0	·
N#Cc1c(NC(=S)NC(=O)Cc2cccs2)sc2c1CCCCC2	-0.1	87.0*	-5.1	13.1	-0.6
O=C1CCN(Cc2ccc(Br)cc2)CCN1C(CO)Cc1ccccc1 (stereo not given)	·	-0.6	7.0	·	·
COc1cc(C2CC=C(C(=O)O)C(c3ccc(Cl)cc3)N2S(=O)(=O)c2ccc(C)cc2)cc(OC)c1OC (stereo not given)	·	9.1	5.7	·	·
CCN1C(=O)CSC1=NC1C2CC3CC(C2)CC1C3 (stereo not given)	-0.7	91.4*	7.9	4.6	·
CCCCn1nc(C(=O)NC(CCSC)c2nc3ccccc3[nH]2)c2ccccc2c1=O (stereo not given)	·	24.3	8.5	·	·
Cc1cccc(NC2=Nc3ccccc3N3C2=Nc2c(c(C)nn2-c2ccccc2)C3c2ccc(O)c(O)c2)c1 (stereo not given)	4.0	97.4*	47.1	99.9	·
COc1cc2c(cc1OC)C(=CC#N)NC(C)(C)C2	·	1.0	3.6	·	·
Cc1ccc(-c2ccc(C3C4C=CCC[C@@]4(C)C(=O)N3Cc3ccccc3)c(F)c2)cc1 (stereo not given in full)	·	81.2*	-0.3	·	·
CCOC(=O)C1(Cc2cccc(Cl)c2)CCCN(C(=O)c2occc2C)C1 (stereo not given)	121.6*	5.8	9.9	3.1	-1.1
O=C1CC(N(CCc2ccccc2)C(=S)Nc2ccccc2)C(=O)N1c1ccc(Br)cc1 (stereo not given)	1.2	97.8*	98.3*	16.0	-0.9
C[C@@]12C(=O)N(c3ccc(F)cc3)C(=O)N1[C@@H]1c3ccccc3OC[C@@H]1[C@H]2c1ccccc1	-1.2	·	·	-3.5	-2.0
Cn1c(SCC(=O)N2c3ccccc3Sc3ccc(Cl)cc32)nnc1-c1ccco1	36.2*	5.0	3.7	-2.7	-0.2
NS(=O)(=O)c1ccc(Nc2c([N+](=O)[O-])cncc2[N+](=O)[O-])cc1	-0.7	89.8*	96.4*	0.1	-1.1
Fc1ccccc1-c1csc(-c2cccnc2)n1	-0.1	1.7	3.7	2.4	-0.4
CC(=NCCCn1ccnc1)c1c(-c2ccccc2)[nH]n(-c2nc3ccccc3s2)c1=O	-2.4	0.9	-2.8	42.7	41.2*
CC(=O)Nc1ccc(NC(=O)c2cccc(S(=O)(=O)N(C)C3CCCCC3)c2)cc1	-0.1	1.8	5.4	-8.4	-1.5
COc1cc(/C=C/c2cc[n+](C)cc2)ccc1OCC(=O)Nc1ccc(Cl)c(Cl)c1	0.1	100.1*	78.0	96.7	0.5
CN(C)S(=O)(=O)c1ccc(NC(=O)c2cc3ccccc3o2)cc1	2.0	7.4	5.6	89.5	43.9*
O=C(SCc1c(O)c2ccccc2oc1=O)c1ccccc1	·	·	·	·	0.1
CC1CN(C(C)CO)C(=O)Cc2cc(NC(=O)NC3CCCCC3)ccc2OC1CN(C)S(=O)(=O)c1ccccc1 (stereo not given)	·	2.7	0.2	·	·
SMILES	PfHsp40 rescue	Sa ugtP lethal	RN4220 kill	Mtb betalactam	BioA inh
CC(=O)OC1CC2C(C)=CC3OC(=O)C(C)C3CC2[C@]1(C)O (stereo not given in full)	·	-0.8	8.1	·	·
CN(CC(=O)Nc1ccc(Cl)c(C(F)(F)F)c1)C(=O)CCN1C(=O)C2CCCCC2C1=O (stereo not given)	-1.0	93.6*	67.0	-1.9	2.9
N#CC(c1ccc(Cl)cc1)c1nc2ccccc2nc1C(F)(F)F (stereo not given)	53.2*	-14.2	0.4	-5.2	-1.5
O=C1/C(=C\c2cc(Br)cc(Br)c2O)SC(=S)N1Cc1ccccc1	0.1	100.1*	100.5*	3.5	0.5
Cc1ccc(S(=O)(=O)N2C(c3cccc(Cl)c3)CC=C(C(=O)O)C2c2ccccc2)cc1 (stereo not given)	·	35.9	21.7	·	·
COc1ccc(S(=O)(=O)NC2CCCCC2)c(C)c1C	86.0*	-2.3	2.4	1.9	-1.4
Cn1c(SCc2ccccc2)nc(N)c(N=O)c1=O	·	95.1*	-3.6	99.4	4.4
CCCC(CN1CCCC1CN1C(N)=NCC1Cc1ccccc1)N1CC(C(C)CC)N(CCc2ccc(Cl)c(Cl)c2)C1=N (stereo not given)	·	100.4*	100.6*	·	·
O=C(NC(=S)N1CCc2ccccc21)c1ccc(Br)o1	35.9*	0.1	4.1	94.8	·
Nc1nc(NCCOCCO)nc(N2CCCCCC2)c1[N+](=O)[O-]	-0.3	94.5*	85.8	5.2	·
CCC[C@@H](CN1CCC[C@H]1CN1C(N)=NC[C@@H]1Cc1ccccc1)N1C[C@@H](Cc2ccccc2)N(CCc2ccc(Cl)c(Cl)c2)C1=N	0.8	·	·	100.0	1.6
Clc1ccc(C(Cc2nc3ccccc3[nH]2)=NNc2ccccc2)cc1	·	-14.7	-12.1	·	·
CCCC(=O)Nc1nc2ccc(OCC)cc2s1	1.3	1.8	2.1	-2.2	-0.9
COC(=O)[C@]1(C)NC(c2ccc(-c3cccc(Cl)c3)cc2)C2C(=O)N(C)C(=O)C21 (stereo not given in full)	·	0.9	5.0	·	·
CCOC(=O)c1cn(-c2ccc([N+](=O)[O-])cc2)c2cc(Cl)c([N+](=O)[O-])cc2c1=O	-1.0	-2.0	2.8	-4.1	·
Cc1nc2cc(C(=O)NCc3ccc4c(c3)OCO4)ccc2n1-c1ccc(Br)cc1	9.3	95.5*	-16.3	81.7	·
COc1ccc(-c2sc3ccccc3c2C#CCCO)cc1	41.5*	·	·	94.7	-1.1
CC1CCC(C(=O)NC(C(=O)NCCN2CCC(C)CC2)C(C)C)CC1 (stereo not given)	46.1*	-1.7	2.3	·	·
CCn1cnc2cc(NCc3ccc(OC)cc3)ccc21	0.9	4.6	-1.4	3.0	2.1
C=CCCC(Cc1ccc(F)cc1)C(=O)OCC(NC(=O)C(CC=C)CC(=O)NCCO)C(C)(C)C (stereo not given)	·	-0.2	8.8	·	·
CCC[C@@H](CN1CCC[C@H]1CN1C(N)=NC[C@H]1CC(C)C)N1C[C@@H](Cc2ccccc2)N(CCc2ccc(Cl)c(Cl)c2)C1=N	1.1	100.1*	100.1*	99.9	1.5
CC1(C)CC(=O)C2=C(C1)c1c(ccc3ccccc13)NC2c1cc([N+](=O)[O-])cc([N+](=O)[O-])c1O (stereo not given)	0.6	89.5*	95.1*	-1.9	·
O=C(NC1=NCCS1)c1ccccc1Cl	-0.4	-0.5	1.1	-10.8	0.1
O=C(CSc1ccccc1Cl)c1ccco1	-1.9	87.3*	14.7	77.6	-1.1
Cc1ccc(C(O)=C2C(=O)C(=O)N(CC(C)O)C2c2ccc(N(C)C)cc2)cc1 (stereo not given)	·	-8.0	4.9	·	·
SMILES	PfHsp40 rescue	Sa ugtP lethal	RN4220 kill	Mtb betalactam	BioA inh
CC1CN(C(C)CO)C(=O)c2cccc(NC(=O)NC3CCCCC3)c2OC1CN(C)S(=O)(=O)c1cccs1 (stereo not given)	·	4.1	1.4	·	·
COc1ccc(C#Cc2c(-c3ccccc3)n(-c3ccccc3)c3ccc(CO)cc23)cc1	65.4*	-0.3	-9.7	1.5	-1.7
CC(=O)OC1C(=O)[C@@]2(C)C(O)CC3OC[C@@]3(OC(C)=O)C2C(OC(=O)c2ccccc2)[C@]2(O)CC(OC(=O)C(O)C(NC(=O)c3ccccc3)c3ccccc3)C(C)=C1C2(C)C (stereo not given in full)	·	-5.6	-0.1	·	·
Cc1c(C2(O)CCCCC2)[nH]c2ccc(C(F)(F)F)cc12	287.2*	·	·	96.1	2.8
CCCSc1ccc(C2C3C(=O)N(C)C(=O)C3[C@]3(C(=O)OC)CCCN23)cc1OC (stereo not given in full)	·	2.2	2.9	·	·
C[C@H](NS(=O)(=O)c1c(Cl)cccc1Cl)C(=O)NNC(=O)COc1ccccc1F	50.1*	-0.1	3.0	-2.2	-2.7
COc1ccc(C2C=CCN(C(=O)C3CC3)C(C)C(=O)N2Cc2ccc(F)cc2)cc1 (stereo not given)	·	0.9	1.3	·	·

Screening results deposited in PubChem BioAssay by several laboratories.
